This note sets out measurements from PubChem BioAssay (EPA / NIEHS).

Read-out in assay [1]: Monokine induced gamma interferon (MIG), CXCL9 (gene 4283)
Briefly: BSK_hDFCGF_MIG: BioMAP Diversity Plus: hDFCGF Assay for Monokine induced gamma interferon (MIG) Biomarker Activity (AID 2283063). The settings on record: primary human foreskin fibroblasts; actives raise or lower the signal. The method, boiled down: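 ELISA read-out of MIG from primary human dermal fibroblasts 24 h post-dosing. Gain or loss of signal fitted bidirectionally, DMSO as baseline.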

Read-out in assay [2]: Vascular cell adhesion molecule 1 (VCAM1), VCAM1 (gene 7412)
As to the kind of experiment: BSK_hDFCGF_VCAM1: BioMAP Diversity Plus: hDFCGF Assay for Vascular cell adhesion molecule 1 (VCAM1) Biomarker Activity (AID 2283065).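 On AC50: VCAM-1 protein level quantified by ELISA after 24 h chemical exposure.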 The settings on record: primary human foreskin fibroblasts; actives raise or lower the signal. The method, boiled down:
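Primary human foreskin fibroblasts (hDFCGF system) were dosed with chemical and VCAM-1 was measured by ELISA 24 h later. Bidirectional curve fitting used DMSO as negative control and activity baseline.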

Read-out in assay [3]: Plasminogen activator inhibitor-1 (PAI1), SERPINE1 (gene 5054)
Briefly: BSK_hDFCGF_PAI1: BioMAP Diversity Plus: hDFCGF Assay for Plasminogen activator inhibitor-1 (PAI1) Biomarker Activity (AID 2283066). The settings on record: primary human foreskin fibroblasts; actives raise or lower the signal. The method, boiled down: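 Human foreskin fibroblast primary cells, 24 h chemical exposure; PAI-1 measured by ELISA. Bidirectional fitting relative to DMSO; parallel cultures stained with SRB for total protein to flag overt cytotoxicity.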

Read-out in assay [4]: Intercellular Adhesion Molecule 1 (ICAM1), ICAM1 (gene 3383)
As to the kind of experiment: BSK_KF3CT_ICAM1: BioMAP Diversity Plus: KF3CT Assay for Intercellular Adhesion Molecule 1 (ICAM1) Biomarker Activity (AID 2283067). The note with it: primary human keratinocytes with fibroblasts; actives raise or lower the signal. The method, boiled down:
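Human keratinocyte plus foreskin fibroblast primary co-culture was exposed to chemical for 24 h. ICAM-1 was then quantified by ELISA, and the data were fit bidirectionally against DMSO as the negative control and baseline.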

Read-out in assay [5]: Interferon-gamma inducible Protein 10 (IP10), CXCL10 (gene 3627)
As to the kind of experiment: BSK_KF3CT_IP10: BioMAP Diversity Plus: KF3CT Assay for Interferon-gamma inducible Protein 10 (IP10) Biomarker Activity (AID 2283068). The settings on record: primary human keratinocytes with fibroblasts; actives raise or lower the signal. The method in brief: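 In a primary skin co-culture of keratinocytes and fibroblasts, IP-10 is quantified by ELISA at 24 h after dosing. SRB staining of parallel wells monitors overt toxicity. Curves are fitted both directions against DMSO.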

A short description of assay [6]: BSK_KF3CT_SRB: Viability Assessment in the BioMAP Diversity Plus: KF3CT Assay (AID 2283069).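 Further: total protein by sulforhodamine B staining as a cytotoxicity measure; read 24 h after compound addition.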 The settings on record: primary human keratinocytes with fibroblasts. The method, boiled down:
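Human primary keratinocyte plus foreskin fibroblast co-culture exposed to chemicals for 24 h. Total protein measured by 0.1% sulforhodamine B staining after 10% TCA fixation, read at 560 nm; bidirectional fitting versus DMSO baseline.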

Read-out in assay [7]: Interleukin-1 alpha (IL1a), IL1A (gene 3552)
As to the kind of experiment: BSK_KF3CT_IL1a: BioMAP Diversity Plus: KF3CT Assay for Interleukin-1 alpha (IL1a) Biomarker Activity (AID 2283070). The note with it: primary human keratinocytes with fibroblasts; actives raise or lower the signal. The method in brief:
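Human keratinocyte plus foreskin fibroblast primary co-culture, sampled 24 h after chemical dosing. IL-1a measured by ELISA; responses fitted bidirectionally against DMSO baseline (negative control), so gain or loss of signal both count.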

Read-out in assay [8]: TIMP metallopeptidase inhibitor 2 (TIMP2), TIMP2 (gene 7077)
As to the kind of experiment: BSK_KF3CT_TIMP2: BioMAP Diversity Plus: KF3CT Assay for TIMP metallopeptidase inhibitor 2 (TIMP2) Biomarker Activity (AID 2283071). The note with it: primary human keratinocytes with fibroblasts; actives raise or lower the signal. The method, boiled down: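 Co-culture of human primary keratinocytes and foreskin fibroblasts, measured 24 h after chemical dosing. TIMP-2 quantified by ELISA and fitted in both directions relative to DMSO. Cytotoxicity checked in parallel cultures by SRB total-protein staining.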

Read-out in assay [9]: Transforming growth factor beta 1 (TGFb1), TGFB1 (gene 7040)
Briefly: BSK_KF3CT_TGFb1: BioMAP Diversity Plus: KF3CT Assay for Transforming growth factor beta 1 (TGFb1) Biomarker Activity (AID 2283072). The settings on record: primary human keratinocytes with fibroblasts; actives raise or lower the signal. The method in brief: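 Human keratinocyte/foreskin fibroblast co-culture; TGF-b1 measured by ELISA 24 h after dosing, fitted bidirectionally versus DMSO. Cytotoxicity checked in parallel cultures by total protein (SRB staining, 560 nm).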

Read-out in assay [10]: C-C motif chemokine 2 (Homo sapiens) (UniProt P13500)
Briefly: BSK_KF3CT_MCP1: BioMAP Diversity Plus: KF3CT Assay for Monocyte Chemoattractant Protein 1 (MCP1/CCL2) Biomarker Activity (AID 2283073). The note with it: primary human keratinocytes with fibroblasts; actives raise or lower the signal. The method, boiled down: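 Human keratinocyte plus foreskin fibroblast primary co-culture exposed to chemical for 24 h. MCP-1 levels measured by ELISA. Bidirectional curve fitting relative to DMSO negative control as baseline.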

Read-out in assay [11]: Matrix Metallopeptidase 9 (MMP9), MMP9 (gene 4318)
Briefly: BSK_KF3CT_MMP9: BioMAP Diversity Plus: KF3CT Assay for Matrix Metallopeptidase 9 (MMP9) Biomarker Activity (AID 2283074).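 On AC50: MMP9 protein level quantified by ELISA in the co-culture.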 The settings on record: primary human keratinocytes with fibroblasts; actives raise or lower the signal. The method, boiled down:
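Keratinocyte plus foreskin fibroblast human primary skin co-culture was dosed with chemical and MMP-9 was quantified by ELISA 24 h later. Bidirectional curve fitting used DMSO as negative control and activity baseline.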

Read-out in assay [12]: urokinase plasminogen activator (uPA), PLAU (gene 5328)
As to the kind of experiment: BSK_KF3CT_uPA: BioMAP Diversity Plus: KF3CT Assay for urokinase plasminogen activator (uPA) Biomarker Activity (AID 2283075). The note with it: primary human keratinocytes with fibroblasts; actives raise or lower the signal. The method, boiled down:
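Human keratinocyte plus foreskin fibroblast primary co-culture exposed to chemical for 24 h. uPA levels were quantified by ELISA, and activity was fitted bidirectionally against a DMSO negative-control baseline.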

Read-out in assay [13]: CD40, CD40 (gene 958)
As to the kind of experiment: BSK_LPS_CD40: BioMAP Diversity Plus: LPS Assay for CD40 Biomarker Activity (AID 2283076). The note with it: primary human HUVEC with PBMC; actives raise or lower the signal. The method, boiled down:
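Primary human umbilical vein endothelial cells co-cultured with peripheral blood mononuclear cells, LPS-stimulated, were dosed with chemical and read 24 h later. CD40 levels were measured by ELISA and fitted bidirectionally against DMSO as negative control and baseline.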

Read-out in assay [14]: E-selectin (Homo sapiens) (UniProt P16581)
As to the kind of experiment: BSK_LPS_Eselectin: BioMAP Diversity Plus: LPS Assay for Eselectin Biomarker Activity (AID 2283077). The note with it: primary human HUVEC with PBMC; actives raise or lower the signal. The method in brief: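 Human umbilical vein endothelial cells co-cultured with peripheral blood mononuclear cells under LPS stimulation; E-selectin measured by ELISA 24 h after chemical dosing. Activity fitted bidirectionally against DMSO as negative control and baseline.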

Read-out in assay [15]: Interleukin-8 (IL8), CXCL8 (gene 3576)
Briefly: BSK_LPS_IL8: BioMAP Diversity Plus: LPS Assay for Interleukin-8 (IL8) Biomarker Activity (AID 2283078). The settings on record: primary human HUVEC with PBMC; actives raise or lower the signal. The method in brief:
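Human umbilical vein endothelial cells co-cultured with PBMC were stimulated with LPS; IL-8 levels were measured by ELISA 24 h after chemical dosing. Activity was fitted bidirectionally against DMSO as negative control and baseline.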

Assay [16] is described as follows: BSK_LPS_SRB: Viability Assessment in the BioMAP Diversity Plus: LPS Assay (AID 2283079).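 Further: total protein by sulforhodamine B absorbance as a cytotoxicity measure; measured one day after compound addition.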 The settings on record: primary human HUVEC with PBMC. The method in brief: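 Human umbilical vein endothelial cells co-cultured with PBMC (LPS system) were dosed for 24 h. Total protein was stained with 0.1% sulforhodamine B after 10% TCA fixation, read at 560 nm, and fitted bidirectionally against DMSO baseline.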

Read-out in assay [17]: Interleukin-1 alpha (IL1a), IL1A (gene 3552)
Briefly: BSK_LPS_IL1a: BioMAP Diversity Plus: LPS Assay for Interleukin-1 alpha (IL1a) Biomarker Activity (AID 2283080). The settings on record: primary human HUVEC with PBMC; actives raise or lower the signal. The method, boiled down:
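Human umbilical vein endothelial cells co-cultured with peripheral blood mononuclear cells were LPS-stimulated and exposed to test chemicals for 24 h. IL-1 alpha was quantified by ELISA, with bidirectional curve fitting against DMSO as the negative control and baseline.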

Read-out in assay [18]: Monocyte Chemoattractant Protein-1 (MCP1), CCL2 (gene 6347)
Briefly: BSK_LPS_MCP1: BioMAP Diversity Plus: LPS Assay for Monocyte Chemoattractant Protein-1 (MCP1) Biomarker Activity (AID 2283081). The settings on record: primary human HUVEC with PBMC; actives raise or lower the signal. The method, boiled down: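 HUVEC plus PBMC co-culture (human primary cells, LPS system) exposed to test chemical for 24 h; MCP-1 measured by ELISA. Bidirectional curve fitting against DMSO baseline; parallel SRB total-protein staining flags overt cytotoxicity.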

Assay [19] can be described thus: BSK_LPS_PGE2: BioMAP Diversity Plus: LPS Assay for Prostaglandin E2 (PGE2) Biomarker Activity (AID 2283082). The note with it: primary human HUVEC with PBMC; actives raise or lower the signal. The method in brief:
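HUVEC plus human PBMC co-culture stimulated with LPS; secreted PGE2 quantified by ELISA 24 h after chemical dosing. Activity fitted bidirectionally against DMSO baseline; parallel SRB staining (0.1% SRB after 10% TCA fixation, 560 nm) flags overt cytotoxicity.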

Read-out in assay [20]: Matrix Metallopeptidase 1 (MMP1), MMP1 (gene 4312)
As to the kind of experiment: BSK_hDFCGF_MMP1: BioMAP Diversity Plus: hDFCGF Assay for Matrix Metallopeptidase 1 (MMP1) Biomarker Activity (AID 2283064). The settings on record: primary human foreskin fibroblasts; actives raise or lower the signal. The method in brief: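 Primary human foreskin fibroblasts in the hDFCGF system were dosed with test chemical, and MMP1 was measured by ELISA 24 h later. Values come from bidirectional curve fitting against the DMSO baseline.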

The source made the active and inactive calls. How the source made its calls: active means hit-call score of the fitted dose curve at least 0.9, where 1 is the maximum; inactive means score below 0.9.

Sequence of E-selectin (Homo sapiens) (P16581 whole entry, looked up): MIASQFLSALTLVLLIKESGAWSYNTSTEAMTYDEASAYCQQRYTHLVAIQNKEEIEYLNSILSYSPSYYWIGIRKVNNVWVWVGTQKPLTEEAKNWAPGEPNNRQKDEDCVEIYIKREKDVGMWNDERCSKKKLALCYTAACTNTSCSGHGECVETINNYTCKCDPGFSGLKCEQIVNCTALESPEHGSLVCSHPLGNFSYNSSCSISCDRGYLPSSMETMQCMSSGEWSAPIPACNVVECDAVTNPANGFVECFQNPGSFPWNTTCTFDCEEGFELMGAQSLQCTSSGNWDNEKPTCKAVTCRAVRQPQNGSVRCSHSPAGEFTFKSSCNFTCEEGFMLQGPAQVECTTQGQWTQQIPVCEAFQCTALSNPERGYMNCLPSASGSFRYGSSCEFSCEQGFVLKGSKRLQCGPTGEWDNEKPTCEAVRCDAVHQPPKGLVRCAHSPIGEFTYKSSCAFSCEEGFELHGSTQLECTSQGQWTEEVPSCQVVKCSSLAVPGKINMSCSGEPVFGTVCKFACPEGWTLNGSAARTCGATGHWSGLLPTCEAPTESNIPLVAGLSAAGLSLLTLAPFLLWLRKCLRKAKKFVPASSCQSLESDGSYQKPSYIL

Consider `CCC(C)(C)C(=O)O[C@H]1C[C@@H](C)C=C2C=C[C@H](C)[C@H](CC[C@@H]3C[C@@H](O)CC(=O)O3)[C@H]21`, for which the result in [1] and in assay [15] was inactive. Besides, the AC50 in [2] is 33.9 µM (active); in assay [3], 23.4 µM (active); in [4], 31.2 µM (active); in assay [5], 34.3 µM (active); in assay [6] it was 34.8 µM (active); in [7], 34.9 µM (active). Moreover, the AC50 in assay [8] was 30.8 µM (active); in assay [9], 31.4 µM (active); in assay [10], 36.9 µM (active); in assay [11], 31.6 µM (active); in assay [12], 31.2 µM (active); in assay [13], 6.52 µM (active). The AC50 in assay [14] was 0.168 µM (active); in assay [16], 4.75 µM (active); in assay [17], 1.28 µM (active).
Consider `CC[C@H]1CC[C@H](NCc2cc3c(cc2OC)[C@H]2C[C@H]2C(=O)N3C)[C@H](c2ccccc2)N1`, for which the outcome in assay [1], in assay [2], in assay [3], in assay [4], in [5] and in assay [6] was inactive. Also, the outcome in [7], in assay [8], in [9], in assay [10], in assay [11] and in assay [12] was inactive. The result in assay [13], in assay [14], in [15], in assay [16], in assay [17] and in [18] was inactive. The result in assay [19] was inactive.
In the case of `C[C@](N)(Cc1ccc(O)c(O)c1)C(=O)O`, the AC50 in [1] and in [2] was 20 µM (active) throughout. In addition, the result in [20], in assay [4], in assay [5], in [6], in assay [7] and in [9] was inactive. Besides, the result in [10], in [11], in assay [12], in assay [13], in assay [15] and in [16] was inactive. For the same compound, the outcome in assay [17] and in assay [18] was inactive.
Turning to `CCOC(=O)CC(CC(=O)OCC)(OC(C)=O)C(=O)OCC`, the result in assay [1], in assay [2], in [3], in assay [4], in assay [5] and in assay [6] was inactive. For the same compound, the outcome in assay [7], in assay [8], in assay [9], in [10], in [11] and in assay [12] was inactive. Further, the result in assay [13], in assay [15], in assay [16], in assay [17], in assay [18] and in assay [19] was inactive.

The AC50 is the midpoint of the concentration-response curve, whichever way the signal moves.
